# According to the supplement of paper PMC3545927:
# The list shows a part of the results. How many sequences the whole screen found active is unknown.
# B1: HC2268 (peptide)
# chain: CAWLEVVTSTAGNASASA
# B2: HC251 (peptide)
# chain: CALLSCLTVPAGNASASA
# B3: HC1201 (peptide)
# chain: CAALWRVSAEAGNASASA
# B4: FS-1540 (peptide)
# chain: CALLSRVRREAGNASASA
# B5: HC521 (peptide)
# chain: CALLFLLLADAGNASASA
# B6: FS-822 (peptide)
# chain: CALLFRSNRDAGNASASA
# B7: HC209 (peptide)
# chain: CALLSPRGSRAGNASASA
# B8: FS-611 (peptide)
# chain: CALLSRRPRDAGNASASA
# B9: FS-1493 (peptide)
# chain: CATKSRKKREAGNASASA
# B10: HC1667 (peptide)
# chain: CAFEECSQHLAGNASASA
# B11: FS-1340 (peptide)
# chain: CAHNSRKKREAGNASASA
# B12: HC1210 (peptide)
# chain: CAFHYVTGMTAGNASASA
# B13: HC792 (peptide)
# chain: CAGFGAYMSKAGNASASA
# B14: FS-3184 (peptide)
# chain: CARARRQLGTAGNASASA
# B15: FS-2957 (peptide)
# chain: CARKAKEEGTAGNASASA
# B16: FS-2034 (peptide)
# chain: CARKARALGTAGNASASA
# B17: HC2361 (peptide)
# chain: CAEVNCHRPSAGNASASA
# B18: CS3 (peptide)
# chain: CAPFDLLDFNAGNASASA
# B19: HC2426 (peptide)
# chain: CAMREVPCHRAGNASASA
# B20: FS-1512 (peptide)
# chain: CAARARHRKNAGNASASA
# B21: FS-279 (peptide)
# chain: CANQRRNKREAGNASASA
# B22: HC1567 (peptide)
# chain: CAARAAWETAAGNASASA
# B23: FS-217 (peptide)
# chain: CAARARNKREAGNASASA
# B24: FS-2265 (peptide)
# chain: CARKKKHRKNAGNASASA
# B25: HC958 (peptide)
# chain: CAARAQAPPPAGNASASA
# B26: HC205 (peptide)
# chain: CAEGCGWAGWAGNASASA
# B27: HC1485 (peptide)
# chain: CATESDIRTEAGNASASA
# B28: HC2093 (peptide)
# chain: CAVVCCSMSRAGNASASA
# Target: furin, P09958
# Test: furin cleavage Z-score vs untreated control; higher = more cleavage, active = 3.5 or more, inactive = 1 or less, 8 variable residues between constant flanks
# How it was run: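 Sequencing of released DNA, tagged with adapters by PCR, gave read counts used as abundance. That DNA was freed when purified furin cut N-terminally bead-bound 8-mer peptides fused to a cDNA oligonucleotide, in 0.01 ml reactions at 1:10 enzyme:substrate in 50 mM HEPES pH 7.5 with CaCl2 and NaCl, lasting 7.5, 15 or 30 min. The cleavage Z-score was the lowess-adjusted log count versus furin-free reactions, scaled by median absolute deviation.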
# furin, P09958, sequence (P09958 whole entry): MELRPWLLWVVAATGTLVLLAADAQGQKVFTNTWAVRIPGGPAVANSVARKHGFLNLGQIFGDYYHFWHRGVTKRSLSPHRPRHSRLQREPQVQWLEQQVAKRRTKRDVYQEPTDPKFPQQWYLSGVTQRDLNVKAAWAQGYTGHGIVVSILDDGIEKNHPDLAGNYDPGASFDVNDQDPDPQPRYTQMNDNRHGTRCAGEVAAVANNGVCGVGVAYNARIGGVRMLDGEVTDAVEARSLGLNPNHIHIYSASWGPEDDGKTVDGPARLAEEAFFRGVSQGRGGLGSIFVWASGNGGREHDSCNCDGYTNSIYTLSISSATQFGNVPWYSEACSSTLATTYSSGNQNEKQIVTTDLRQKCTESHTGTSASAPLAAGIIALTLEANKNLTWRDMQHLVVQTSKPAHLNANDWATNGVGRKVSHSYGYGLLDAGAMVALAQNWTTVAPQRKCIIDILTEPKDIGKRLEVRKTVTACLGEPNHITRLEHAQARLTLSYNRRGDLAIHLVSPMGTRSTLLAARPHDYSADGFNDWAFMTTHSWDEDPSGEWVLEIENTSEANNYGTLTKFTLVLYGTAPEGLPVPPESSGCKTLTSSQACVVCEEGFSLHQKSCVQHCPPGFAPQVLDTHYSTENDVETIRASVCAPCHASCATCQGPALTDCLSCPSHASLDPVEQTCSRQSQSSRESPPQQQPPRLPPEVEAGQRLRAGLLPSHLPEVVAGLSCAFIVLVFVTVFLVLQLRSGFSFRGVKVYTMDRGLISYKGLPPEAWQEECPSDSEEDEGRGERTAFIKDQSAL
Sequence,furin cleavage Z-score (7.5 min),furin cleavage Z-score (15 min),furin cleavage Z-score (30 min)
B1,0.509 (inactive),1.8,1.63
B2,-1.14 (inactive),0.458 (inactive),-0.633 (inactive)
B3,-1.28 (inactive),-0.15 (inactive),-1.16 (inactive)
B4,7.59 (active),6.32 (active),5.92 (active)
B5,-0.353 (inactive),-1.02 (inactive),-2.28 (inactive)
B6,5.19 (active),4.77 (active),4.55 (active)
B7,0.623 (inactive),-0.229 (inactive),0.325 (inactive)
B8,10.2 (active),10.5 (active),8.78 (active)
B9,12.1 (active),10.8 (active),8.58 (active)
B10,1.36,0.54 (inactive),-0.544 (inactive)
B11,11.8 (active),13.6 (active),9.48 (active)
B12,0.168 (inactive),-0.792 (inactive),-0.653 (inactive)
B13,1.73,-1.14 (inactive),1.32
B14,4.41 (active),5.24 (active),4.88 (active)
B15,-0.545 (inactive),1.07,-0.377 (inactive)
B16,7.98 (active),9.85 (active),7.74 (active)
B17,1.09,1.04,-0.207 (inactive)
B18,-0.762 (inactive),-0.626 (inactive),-1.52 (inactive)
B19,-1.33 (inactive),-0.795 (inactive),-0.936 (inactive)
B20,3.46,4.75 (active),6.6 (active)
B21,13.2 (active),11.8 (active),8.6 (active)
B22,1.07,0.154 (inactive),-0.51 (inactive)
B23,9.23 (active),10.8 (active),7.52 (active)
B24,0.00727 (inactive),-0.00103 (inactive),-1.45 (inactive)
B25,-1.14 (inactive),-1.1 (inactive),-1.17 (inactive)
B26,-0.871 (inactive),1.45,-1.04 (inactive)
B27,-0.326 (inactive),-0.524 (inactive),-0.55 (inactive)
B28,0.591 (inactive),1.03,0.426 (inactive)
